{
  "source": "ChEMBL document CHEMBL3988442",
  "about": "“University of Dundee, Small-Polar-MMV Screening Library” (2021)",
  "note": "The whole screen tested about 38,000 compounds, of which about 1,200 (3.2%) showed an effect of 50% or more. The median lay at about -58%. The list comes from a sample in which strong results are over-represented; it also holds similar structures and randomly drawn compounds.",
  "data": [
    {"tested_on": "Plasmodium falciparum", "assay": "Calibr Malaria Delayed Death Assay SOP", "assay_type": "functional, organism-based", "parameters": "scale not given: in the data most compounds retested in dose-response had high values", "details": "concentration 4.99e-06 (unit not given; other assays of the set use mol/L)", "units": {"Percent Effect": "%"}, "values": [
      {"smiles": "OCCN1CCC(CNCc2cn(-c3ccccc3)nn2)CC1", "Percent Effect": -75.43},
      {"smiles": "Cc1ccc(C(=O)O)cc1CNC(=O)CN1CC[C@](C)(O)C(C)(C)C1", "Percent Effect": -2.954},
      {"smiles": "O=C(O)C(F)(F)F.O=C(O)C(F)(F)F.O=C(O)C(F)(F)F.c1cnc(N2CCN(C3CCC[C@@H]4CN(CC5CC5)C[C@H]34)CC2)nc1", "note": "(stereo not given in full)", "Percent Effect": 48.04},
      {"smiles": "CN(Cc1ccccc1OC(F)(F)F)C(=O)C1CC1", "Percent Effect": -112.4},
      {"smiles": "CN(C)CC(=O)N1CCC2(CCc3ccc(-c4ccncc4)cc32)CC1.O=C(O)C(F)(F)F.O=C(O)C(F)(F)F", "Percent Effect": -49.14},
      {"smiles": "c1cncc(NCCNC2CCCNC2)c1", "note": "(stereo not given)", "Percent Effect": -4.225},
      {"smiles": "Cc1cc(C[C@@H]2CCC[C@H]2NCc2c[nH]nc2-c2ccccc2)on1.O=C(O)CC(O)(CC(=O)O)C(=O)O", "Percent Effect": 55.35},
      {"smiles": "O=C(CCc1ccccn1)N1CCCC(N2CCNC2=O)C1", "note": "(stereo not given)", "Percent Effect": -153},
      {"smiles": "CC(C)Oc1ccccc1NC(=O)N1CCC(n2cncn2)CC1", "Percent Effect": -58.88},
      {"smiles": "COc1ccc(CN2CCOCC3(CCN(C4CCOCC4)C3)C2)cc1.O=C(O)C(F)(F)F.O=C(O)C(F)(F)F", "note": "(stereo not given)", "Percent Effect": 59.83},
      {"smiles": "Cc1nc(C(=O)Nc2cccnc2)c(C(C)C)s1", "Percent Effect": -80.98},
      {"smiles": "CC(CNC(=O)c1cc(C2CC2)nc2c1cnn2C)Cn1cccn1", "note": "(stereo not given)", "Percent Effect": -106.1},
      {"smiles": "COc1cccc(CN2CC(=O)N(c3ccccc3C)CC2C)c1OC", "note": "(stereo not given)", "Percent Effect": 52.42},
      {"smiles": "COc1c(C)cnc(CN2CCOC(Cn3cc(C)cn3)C2)c1C", "note": "(stereo not given)", "Percent Effect": -74.84},
      {"smiles": "CS(=O)(=O)c1ccc(CN2CCCCC2c2cccc(F)c2)cc1", "note": "(stereo not given)", "Percent Effect": -43.63},
      {"smiles": "CCCN1CCC(c2nc3ccc(-c4cccc(F)c4)cn3n2)CC1.O=C(O)C(F)(F)F", "Percent Effect": 31.95},
      {"smiles": "CNS(=O)(=O)c1cccc(C(C)NCc2ccco2)c1", "note": "(stereo not given)", "Percent Effect": 0.2758},
      {"smiles": "CCn1ncc2c1CCCC2NCC1=Cc2ccccc2OC1", "note": "(stereo not given)", "Percent Effect": -139.8},
      {"smiles": "COCCN1C(=O)CC[C@@H]2[C@H]1CCN2S(=O)(=O)c1cccs1", "Percent Effect": -44.47},
      {"smiles": "Cc1cnc(N2C[C@H]3CCN(CC4CC4)C[C@H]3C2)nc1.O=C(O)C(F)(F)F", "Percent Effect": 63.65},
      {"smiles": "CCc1nc(N2CCC3(CCC(=O)N(Cc4ccncc4)C3)CC2)no1", "Percent Effect": -12.44},
      {"smiles": "O=C(CC1NC(N2CCc3ccccc32)=NC1=O)Nc1ccc(Cl)cc1", "note": "(stereo not given)", "Percent Effect": -176.9},
      {"smiles": "CCC(c1ccncc1)N(C)S(C)(=O)=O", "note": "(stereo not given)", "Percent Effect": -63.43},
      {"smiles": "Cc1ccnc(NC(=O)C2CCN(CCCn3ccnc3C)CC2)c1", "Percent Effect": 23.63},
      {"smiles": "CC(C)N(C)Cc1cnc2n1CCN(C(=O)Cc1ccccn1)C2.O=C(O)C(F)(F)F.O=C(O)C(F)(F)F", "Percent Effect": -6.542},
      {"smiles": "O=C(NC1CCS(=O)(=O)C1)c1cc(Sc2ncccn2)ccn1", "note": "(stereo not given)", "Percent Effect": -115.2},
      {"smiles": "Cc1ccc(CNC(C)c2nnc3n2CCCC3)o1", "note": "(stereo not given)", "Percent Effect": -20.3},
      {"smiles": "CSCC(=O)N1CCc2nc(C)nc(NCc3ccccc3)c2CC1", "Percent Effect": -13.73},
      {"smiles": "CNC(=O)c1cn(C)c(-c2nc3cc(NC(C)=O)ccc3n2C)c1OC", "Percent Effect": -25.75},
      {"smiles": "Cc1cccn2cc(CNCc3cccc4c3OCCCO4)nc12", "Percent Effect": 52.57},
      {"smiles": "NCC1CCN(c2nc(C3CCCC3)nc3c2CCNCC3)C1", "note": "(stereo not given)", "Percent Effect": 93.21},
      {"smiles": "Cc1oncc1C(=O)NCC1(O)CCc2ccccc2C1", "note": "(stereo not given)", "Percent Effect": -85.49},
      {"smiles": "CC(NC(=O)NCC1(c2ccc(F)cc2)CCCC1)c1nncn1C", "note": "(stereo not given)", "Percent Effect": -7.891},
      {"smiles": "Cl.NC(CC1CCCCC1)c1ccccc1", "note": "(stereo not given)", "Percent Effect": 55.85},
      {"smiles": "O=C(NCCN1CCC(c2cccs2)CC1)c1ccccc1C(F)(F)F", "Percent Effect": 31.51},
      {"smiles": "Cc1ccc(S(=O)(=O)CCC(=O)N(C)Cc2cnn(C)c2)cc1", "Percent Effect": -22.92},
      {"smiles": "CC(C)Oc1ncccc1CNC(=O)C1CCCN(C(=O)C2CC2)C1", "note": "(stereo not given)", "Percent Effect": -154.7},
      {"smiles": "Cc1n[nH]cc1CNCC(O)c1ccc(F)c(F)c1.Cl", "note": "(stereo not given)", "Percent Effect": -33.27},
      {"smiles": "Fc1ccc(CN2CCO[C@H]3[C@H](OCC4CCCC4)CC[C@@H]32)cc1.O=C(O)C(F)(F)F", "Percent Effect": -74.43},
      {"smiles": "CC(C)n1ncc2c1NC(=O)CC21C(=O)Nc2c(Cl)ccc(Cl)c21", "note": "(stereo not given)", "Percent Effect": 83.19},
      {"smiles": "Cc1nc(NCCC23CCCN2CCC3)cc(C2CCCNC2)n1", "note": "(stereo not given)", "Percent Effect": -30.47},
      {"smiles": "COc1ccc(Cl)cc1NC(=O)N1CCc2nc(NC(C)=O)sc2C1", "Percent Effect": -92.85},
      {"smiles": "CN1CCN(CCCOc2ccccc2CN2C[C@H]3CC[C@H]2C3)CC1", "Percent Effect": 15.78},
      {"smiles": "FC1(F)CCN(Cc2ccncc2)CC12CCN(c1cccnc1)C2.O=C(O)C(F)(F)F.O=C(O)C(F)(F)F.O=C(O)C(F)(F)F", "note": "(stereo not given)", "Percent Effect": 15.13},
      {"smiles": "Cc1nc(C2CCNCC2)cc(N2CCOc3ccccc3C2)n1", "Percent Effect": 46.26},
      {"smiles": "COc1ccc(C2CCCN2C(=O)NCCCn2cccn2)cc1", "note": "(stereo not given)", "Percent Effect": -95.69},
      {"smiles": "COc1ccccc1C1(CNCc2cccc(O)c2)CCOCC1", "Percent Effect": 82.33},
      {"smiles": "Cc1cncc(C(=O)N[C@@H]2CC[C@@H](N3CCOCC3)[C@@H]2O)c1", "Percent Effect": -132.2},
      {"smiles": "CC(c1ccncc1)N(C)S(C)(=O)=O", "note": "(stereo not given)", "Percent Effect": -81.75},
      {"smiles": "Cn1cc(C2COC3(CCN(C(=O)c4ccccn4)CC3)C2)cn1.O=C(O)C(F)(F)F", "note": "(stereo not given)", "Percent Effect": -70.09},
      {"smiles": "OC(CN1CCC(c2ccn[nH]2)CC1)c1ccc(F)cc1F", "note": "(stereo not given)", "Percent Effect": -72.07},
      {"smiles": "Cc1ccoc1C(=O)NC1CCN(Cc2ccccc2F)CC1", "Percent Effect": -117.1},
      {"smiles": "O=C(CCc1cc2n(n1)CCCN(CCc1ccccc1)C2)NC1CC1", "Percent Effect": -74.1},
      {"smiles": "CC(C)Oc1cccc(CC(=O)NC2CCN(CC(N)=O)CC2)c1", "Percent Effect": -80.49},
      {"smiles": "CC(NCc1ccc(C(C)(C)C)cc1)c1ccc(S(C)(=O)=O)cc1", "note": "(stereo not given)", "Percent Effect": -13.51},
      {"smiles": "CCn1cc(CN2CCCC(COc3ccccc3F)C2)cn1", "note": "(stereo not given)", "Percent Effect": 72.55},
      {"smiles": "CC(C)N(C)Cc1cnc2n1CCN(CCc1ccccc1)C2.O=C(O)C(F)(F)F.O=C(O)C(F)(F)F", "Percent Effect": 0.4179},
      {"smiles": "CCS(=O)(=O)Nc1cnn(Cc2cccc(Cl)c2)c1", "Percent Effect": -156.5},
      {"smiles": "Oc1cccc(C2CN(c3nnc(C4CC4)s3)CCO2)c1", "note": "(stereo not given)", "Percent Effect": -92.75},
      {"smiles": "CCC(=O)NCC(=O)NC(Cc1ccccc1)c1sccc1C", "note": "(stereo not given)", "Percent Effect": 84.56},
      {"smiles": "Cc1cc(CN2CCO[C@H]3[C@H](OCc4csc(C)n4)CC[C@@H]32)no1.O=C(O)C(F)(F)F.O=C(O)C(F)(F)F", "Percent Effect": -78.11},
      {"smiles": "O=C(CN1CCc2onc(-c3ccccc3F)c2C1)NC1CC1", "Percent Effect": -100.2},
      {"smiles": "CCC1(CC)CC(=O)N(CC(O)c2cc(F)ccc2F)C1=O", "note": "(stereo not given)", "Percent Effect": -120},
      {"smiles": "COc1c(C)cnc(CN2CCC(C(=O)N(C)C)CC2)c1C", "Percent Effect": -25.53},
      {"smiles": "CCN(CC1CCCN(CCc2cccc(OC)c2)C1)C(=O)CN(C)C", "note": "(stereo not given)", "Percent Effect": 83.05}
    ]}
  ]
}
